Source: PubChem
C diff growth: inhibitors of Clostridium difficile growth; actives 0.25% (n = 86,000); Clostridium difficile clinical isolate growth, OD600, 24 h; stronger effect = lower value; growth activity, negative = inhibition, % at 16 µg/mL (by protocol); AID 1259249;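 active = mean growth activity at or below -80% and every replicate also at or below -80%; inconclusive = mean at or below -80% but some replicate above -80%; inactive = mean growth activity above -80%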;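 also: 0% = DMSO wells and -100% = levofloxacin 16 µg/mL wells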
T cruzi growth-1: blocks T. cruzi growth in NIH3T3 culture. T. cruzi beta-gal in NIH3T3, GalScreen luminescence, 90 h. inhibition, % at 8.34 µM. actives 5.9% (n = 77,000). AID 624255;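 active = mean inhibition above about 93%, with at least 55% of replicates each passing it, limit read from the data, passing the limit was not always enough; inconclusive = only one of those two conditions holds; inactive = neither condition holds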
Pf Dd2 growth: blocks growth of Plasmodium falciparum Dd2 parasites | P. falciparum Dd2 growth, SYBR Green, 72 h; stronger effect = lower value | activity change, % at 10 µM | actives 2.3% (n = 94,000); in the data active = activity change below about -80%; inconclusive = no clear call, values can overlap the other calls
T cruzi growth-2: blocks T. cruzi growth in NIH3T3 host cells; T. cruzi beta-gal in NIH3T3, GalScreen luminescence, 90 h; shares compounds with T cruzi growth-1; actives 72% (n = 5,600); inhibition, % at 8.35 µM;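 active = mean replicate inhibition above about 95% and at least 55% of replicates individually reaching it, limit read from the data; inconclusive = only one of the two criteria is met; inactive = neither criterion is met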
T cruzi growth-3: Trypanosoma cruzi proliferation inhibition; shares compounds with T cruzi growth-1; T. cruzi beta-gal in NIH3T3, GalScreen luminescence, 90 h; inhibition, % at 2.09 µM; actives 21% (n = 5,600); AID 651740;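 active = mean inhibition above about 95%, with at least 55% of replicates also reaching it, limit read from the data; inconclusive = meets just one of the two conditions; inactive = meets neither condition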;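 also: plate controls were neutral control median for no effect and positive control median for full effect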
NIH3T3 tox: cytotoxicity in mouse NIH/3T3 fibroblasts; shares compounds with T cruzi growth-1; NIH/3T3 viability, CellTiter-Glo ATP luminescence, 90 h; cytotoxicity (signal decrease), % at 8.35 µM; actives 14% (n = 5,600); AID 651742;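 active = mean signal decrease across replicates above about 35% based on untreated-well scatter, with enough replicates individually passing, limit read from the data; inconclusive = no rule stated though some were filed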;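 also: 0% = median of neutral control wells and 100% = median of positive control wells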
3T3 cytotox 2: kills mouse NIH/3T3 fibroblasts. inhibition, % at 24.9 µM. shares compounds with T cruzi growth-1. NIH/3T3 viability, CellTiter-Glo ATP luminescence, 90 h. actives 56% (n = 5,600);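 active = mean loss of cell viability signal at or above a set limit, and enough replicates individually reaching it; inconclusive = meets only the mean limit or only the replicate share; inactive = meets neither condition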;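 also: 0% = median of neutral control wells and 100% = median of positive control wells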
Numbers without * were called inactive; ? = inconclusive; · = not tested or not shown. Most compounds without a hit are left out; they make up all but 6.7% or so of the library.

SMILES | C diff growth | T cruzi growth-1 | Pf Dd2 growth | T cruzi growth-2 | T cruzi growth-3 | NIH3T3 tox | 3T3 cytotox 2
C[C@H](CO)N1C[C@H](C)[C@@H](CN(C)Cc2ccccc2)Oc2cc(Br)ccc2S1(=O)=O | 0 | 104 | -21 | · | · | · | ·
N#C[C@@H]1[C@H](c2ccc(C3=CCCCC3)cc2)[C@@H](CO)N1C(=O)NC1CCCCC1 | 4 | 92 | 37 | · | · | · | ·
COc1ccccc1-c1ccc2n(c1=O)C[C@H]1[C@H](CO)[C@@H](C(=O)Nc3nccs3)N(CC3CC3)[C@@H]21 | 4 | ? | -1 | -1 | -28 | 3 | 11
COc1ccc(C#Cc2ccc([C@@H]3[C@@H](CO)N4CCCCN(S(=O)(=O)c5ccccc5)C[C@@H]34)cc2)cc1 | -7 | 71 | 4 | · | · | · | ·
O=C(C[C@@H]1CC[C@@H]2[C@H](COC[C@@H](O)CN2Cc2ccccc2F)O1)N[C@@H]1CCN(Cc2ccccc2)C1 | · | 99* | -19 | 80 | 46 | -18 | -47
COc1ccc(S(=O)(=O)N(C)C[C@H]2Oc3ccc(NS(C)(=O)=O)cc3CC(=O)N([C@H](C)CO)C[C@@H]2C)cc1 | -3 | 42 | 17 | · | · | · | ·
COc1ccc(C#Cc2ccc3c(c2)O[C@H](CN(C)C(=O)Nc2cccc(OC)c2)[C@H](C)CN([C@@H](C)CO)S3(=O)=O)cc1 | · | 116* | -86* | 111* | 104* | 13 | 9
Cc1noc(C)c1S(=O)(=O)Nc1cccc2c1O[C@@H](CN(C)C(=O)Nc1ccccc1)[C@@H](C)CN([C@H](C)CO)C2=O | -7 | 28 | 20 | · | · | · | ·
C[C@H]1CN([C@@H](C)CO)C(=O)c2cc(NC(=O)CCCCCC(=O)Nc3ccccc3N)ccc2O[C@@H]1CN(C)C(=O)Nc1ccc(C(F)(F)F)cc1 | 8 | · | 0 | · | · | · | ·
N#C[C@@H]1[C@@H](c2ccccc2)[C@@H](CO)N1C(=O)c1cccnc1 | -18 | 22 | 43 | · | · | · | ·
C[C@H]1CN([C@@H](C)CO)S(=O)(=O)c2ccc(-c3cncnc3)cc2O[C@@H]1CN(C)C(=O)C1CCCCC1 | -2 | · | -28 | · | · | · | ·
C/C=C/c1ccc([C@H]2[C@@H](CO)N3CCCCN(C(=O)Nc4ccccc4F)C[C@@H]23)cc1 | -3 | 110* | 21 | 98* | 52 | -13 | 2
C[C@H](O)C#Cc1ccc([C@@H]2[C@H](CO)N3CCCCN(S(=O)(=O)c4ccccc4)C[C@@H]23)cc1 | -12 | 114* | -21 | 19 | 13 | -1 | 19
C[C@H]1CN([C@@H](C)CO)C(=O)c2cccc(NC(=O)C3CCCCC3)c2O[C@H]1CN(C)S(=O)(=O)c1cccs1 | 10 | 20 | -27 | · | · | · | ·
CO[C@@H]1CN(C)C(=O)c2cc(NS(=O)(=O)c3ccccc3)ccc2OC[C@H](C)N(Cc2nccs2)C[C@@H]1C | · | 111* | -22 | 74 | 2 | 18 | 45*
CCC(=O)N1CCCCN2[C@@H](CO)[C@H](c3ccc(-c4cccc(C(=O)N(C)C)c4)cc3)[C@@H]2C1 | -7 | 100* | 30 | 96* | 84 | 4 | 21
O=C(Nc1ccccc1)N1CCCCN2[C@H](C1)[C@@H](c1ccc(-c3ccccc3)cc1)[C@@H]2CO | 14 | 83 | -33 | · | · | · | ·
Cc1ccccc1S(=O)(=O)N1[C@@H](C#N)[C@H](c2ccc(C#CC3CCCC3)cc2)[C@@H]1CO | -4 | · | -55 | · | · | · | ·
Cc1ccc(S(=O)(=O)N(C)C[C@H]2Oc3cc(C4=CCCC4)ccc3S(=O)(=O)N([C@H](C)CO)C[C@H]2C)cc1 | 2 | · | -22 | · | · | · | ·
O=C(C[C@H]1CC[C@@H]2[C@H](COC[C@H](O)CN2C(=O)c2ccccc2)O1)Nc1ccccc1 | 20 | · | -26 | · | · | · | ·
C[C@@H]1CN([C@@H](C)CO)C(=O)Cc2cc(NS(=O)(=O)c3ccc(F)cc3)ccc2O[C@@H]1CN(C)C(=O)Nc1cccc2ccccc12 | -4 | 30 | -6 | · | · | · | ·
O=C(c1cccc(F)c1)N1CC(=O)N2[C@@H](CO)[C@H](c3ccc(-c4cccnc4)cc3)[C@@H]2C1 | 0 | · | 17 | · | · | · | ·
CC(C)NC(=O)Nc1ccc2c(c1)C(=O)N([C@H](C)CO)C[C@@H](C)[C@H](CN(C)S(=O)(=O)c1ccc(F)cc1)OCCCC[C@H](C)O2 | -2 | 4 | · | · | · | · | ·
C[C@H](O)C#Cc1cnc2c(c1)C(=O)N([C@H](C)CO)C[C@@H](C)[C@@H](CN(C)C(=O)c1ccccc1)O2 | 4 | 108 | 65 | · | · | · | ·
CCCN(C)C[C@H]1Oc2cc(C#Cc3ccccc3)ccc2S(=O)(=O)N([C@H](C)CO)C[C@@H]1C | 12 | 44 | -42 | · | · | · | ·
SMILES | C diff growth | T cruzi growth-1 | Pf Dd2 growth | T cruzi growth-2 | T cruzi growth-3 | NIH3T3 tox | 3T3 cytotox 2
C[C@@H]1CN([C@@H](C)CO)C(=O)Cc2cc(NC(=O)Cc3ccccc3)ccc2O[C@H]1CN(C)Cc1ccc(C(F)(F)F)cc1 | 13 | 94 | -29 | · | · | · | ·
C[C@H](CO)N1C[C@H](C)[C@@H](CN(C)C(=O)C2CCCCC2)Oc2cc(C#CC3CC3)ccc2S1(=O)=O | 7 | ? | -9 | 105* | 71 | 18 | 43*
COc1ccccc1CNC(=O)C[C@H]1C[C@@H]2c3cc(NC(=O)Nc4ccc(C(F)(F)F)cc4)ccc3O[C@@H]2[C@H](CO)O1 | 17 | 66 | -76 | · | · | · | ·
C[C@H]1CN([C@@H](C)CO)C(=O)c2cccc(NC(=O)Nc3ccc(C(F)(F)F)cc3)c2O[C@@H]1CN(C)S(C)(=O)=O | -24 | · | 13 | · | · | · | ·
C[C@H](CO)N1C[C@H](C)[C@H](CN(C)C)Oc2cc(-c3ccccc3F)ccc2S1(=O)=O | 4 | ? | -6 | 19 | 9 | 6 | 50*
C[C@@H]1CN([C@@H](C)CO)C(=O)c2c(c3ccccc3n2C)-c2ccccc2CO[C@H]1CN(C)S(=O)(=O)c1cccc(F)c1 | 8 | 91 | -67 | · | · | · | ·
CN1c2ccc(C#Cc3cccnc3)cc2[C@H]2[C@H](CCN2S(=O)(=O)c2cccc(F)c2)[C@H]1CO | 5 | 21 | -75 | · | · | · | ·
COc1ccc(C#Cc2ccc([C@@H]3[C@@H](CO)N4CCCCN(C(=O)Nc5ccccc5F)C[C@@H]34)cc2)cc1 | -4 | 127* | -91* | 99* | 114* | -42 | 51*
CC(C)NC(=O)N1[C@H](CO)[C@H](c2ccc(C#CC3CCCCC3)cc2)[C@@H]1C#N | -5 | 107* | -32 | 98* | 116* | 30 | 54*
CNC[C@@H]1Oc2cc(C#Cc3ccc(OC)cc3)ccc2S(=O)(=O)N([C@H](C)CO)C[C@H]1C | 0 | 103* | -56 | 107* | 81 | 15 | 105*
C[C@H](CO)N1C[C@H](C)[C@H](CN(C)Cc2ccccc2)Oc2c(NC(=O)c3ccncc3)cccc2C1=O | 5 | 70 | -2 | · | · | · | ·
